# How the values were obtained:
# Test in all cases: PBM binding z-score (relative to random genomic background probes); higher = stronger binding; sequences stand for … in GC…GCGATTGACAGCGTAGAATGAAGG
# [1] = test system: RARb homodimer (NR concentration 270 nM)
# Outline: (§1)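 Regression normalization was applied to scanned fluorescence from custom Agilent 4×180K protein-binding microarrays. Before scanning, arrays were incubated 1 h with ligand-free nuclear receptor dimers, and binding was detected with antibodies against each partner (one per run). Binding z-scores use the random background probes as reference.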
# [2] = test system: RARg:RXRa (NR concentration 270 nM, RXRa partner concentration 90 nM)
# Outline: as §1
# [3] = test system: RARg homodimer (NR concentration 270 nM)
# Outline: as §1
# [4] = test system: RXRa DBDmut IVT, anti-RXR (DBD mutation: RXRa K156A/R161A, NR concentration 90 nM)
# Outline: as §1
# [5] = test system: RXRa homodimer (NR concentration 180 nM)
# Outline: as §1
# [6] = test system: THRa:RXRa (NR concentration 90 nM, RXRa partner concentration 90 nM)
# Outline: as §1
# [7] = test system: THRa homodimer (NR concentration 90 nM)
# Outline: as §1
# [8] = test system: VDR homodimer (NR concentration 270 nM)
# Outline: as §1
Sequence,PBM binding z-score [1],PBM binding z-score [2],PBM binding z-score [3],PBM binding z-score [4],PBM binding z-score [5],PBM binding z-score [6],PBM binding z-score [7],PBM binding z-score [8]
GGAACGAGGGCCAAGTTGATAGCATCTGTCGACG,-0.0615,0.0796,0.46,0.125,0.105,-0.432,-0.99,-0.364
ATCGAAAGGTCGACGAGATGAGTATACACCGTTT,2.29,3.91,3.95,1.01,4.04,1.72,-0.43,0.403
CCTTACGTGTCAAGGTTATAGCACGGGTGGTACG,1.28,1.34,1.35,-0.145,1.11,1.57,0.906,0.926
ATCGAAAGGTCGCGGTGAGTATAGAGAAAGGGAA,3.05,5,4.48,1.33,5.39,2.84,0.211,1.06
GTACCTAGGTGAATAGGTCGTTGATGAGTAGGCG,1.12,1.85,0.79,-0.37,1.24,1.08,-0.182,0.0472
ATCGCAAGGTCGAAGGTGAGTATACCCACCCGAA,1.17,2.67,2.23,0.978,2.93,2.12,-0.0109,0.489
ATATGTAGGTTAAGGGGCATTCAGGTTGGTTCGC,2.06,1.58,1.19,1.17,1.85,1.82,1.46,2.03
CCGAATGGGGCAAAGGTTACCATACTCAGTACGA,2.37,3.65,1.72,0.549,4.27,1.86,-0.191,0.204
CGAACTAGGTCATTGACAGGATAGTGAATAGTAA,2.38,3.62,3.86,2.34,2.55,2.57,0.521,0.957
TCATATAAGTAAAAGGTGAAAGTCGGTGTGGTAA,1.85,1.3,0.831,1.85,2.11,1.46,0.55,0.109
ACTTATGGGTCAACGAGGTTATAGCACGCGTATA,3.67,5.04,5.1,1.92,5.18,3.79,1.03,2.82
AGTCAAAGTTCATCTAGGTACCGTAAGATATGCT,3.72,5.39,5.76,4.67,4.36,3.05,-0.565,5.46
CGAACTAGGTCAGAACAGGACAGTGTAGGATGAT,2.16,2.56,3.47,0.551,1.28,3.47,0.227,0.291
CATACAGGGTCAGCAAGGCCAGAGTAGGGACGGC,3.4,4.63,5.18,1.92,4.64,3.29,1.03,2.08
GCTGCTAGGTCAGGTTGGTCAGCTGACGGGTACG,2.62,2.79,3.56,0.752,1.09,1.81,0.492,0.505
CCGAGTAGGTTATGGGGCATGCAGGCAACGGTGA,1.15,0.72,0.548,-0.675,0.867,0.102,-0.321,-0.0729
GTACCAAGGTGAAGAGGTCGTTGATGAGTAGGCG,2.46,3.26,1.79,0.608,2.65,2.47,1.09,2.21
GCTTACGTGTCAAAGGTTATAGCATGAATAGAAT,1.28,3.21,1.5,0.885,4.41,1.81,-0.725,-0.00185
TCATATAAGTAAACAGGTGAAAGTCCGTAAGTTA,0.596,0.357,0.421,2.12,0.907,0.674,0.549,0.857
ATCTCTAGGTGAGACTCAGTTCAGTGAAGAACGC,0.564,0.527,0.376,0.062,0.00106,0.954,0.42,0.761
GCTATTAGTTGGAAGGGCAACCGAATGATTCTCG,0.941,0.317,0.522,0.581,0.0792,-0.126,-0.242,-0.28
CAAACTAGGTGACGAAAGGTCAAAGTCGAATGAC,4.9,6.2,6.26,1.41,7.46,4.22,1.33,2.22
CAAACTAGGTCAAAGGTCGAAGTCGAGCCAACCA,3.9,7.26,5.75,2.51,8.7,4.01,0.604,1.73
AGAACGAGGGCAATGAGTTGATAGGACGGGTGGC,1.01,1.22,1.39,2.23,0.869,0.954,-0.116,3.01
TCTATAAGTTGAAGGGCAACCGACGAGTCCGTTT,1.49,0.829,1.07,1.59,1.01,0.466,0.137,1.57
TTACCAAGGTGAATGTCGTTGATCCCTCTGTAGA,0.851,0.459,0.367,0.1,0.711,1.82,0.923,-0.448
TCATATAGGTACAGGTGAAAGTCGAACGATATGA,0.469,0.866,0.834,0.797,1.07,0.566,-0.52,0.343
GCTCGGCGGACAAGGTCAGAGCTTTGTCCGTAGA,2.47,2.59,2.54,-0.314,2.11,2.25,0.553,0.0541
CCGACTGGGGCAAAGGGTACCATACTCAGTACGA,0.849,0.946,0.506,-0.546,0.731,0.31,-0.963,0.0229

# From the supplement of paper PMC6555819
